Reference: PubChem BioAssay (NCATS)
Where “and” joins values, the source holds several entries; their conditions need not be identical. Identical values can stand only once. Unmarked numbers belong to inactive results. Inconclusive results are not listed. Where a call stands in place of a potency, no number is given. Calls of active or inactive are those of the source. Unless noted, the call rests on the fitted dose curve; in most records, active means well fitted curve in the direction sought with a large enough effect; inconclusive means small, poorly fitted or top-dose-only effect, or another doubt; inactive means no such curve, though single readings can be large; an effect the other way counts as inactive or inconclusive.

Experiments:
[1] = Cell Viability - MRC5 (AID 434; calls by dose curve;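 further: potency means the concentration at half of the fitted maximal effect; cells exposed to compound for 40 hours at 37 °C; potency reflects cytotoxicity seen as loss of intracellular ATP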); details: MRC5 lung fibroblast viability, qHTS
Summary of the method: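 MRC5 normal human lung fibroblasts (1500/well) were treated with compounds for 40 hr at 37 °C in complete medium, and viable cells were measured as intracellular ATP by CellTiter-Glo luminescence. AC50 came from Hill fits, normalized to DMSO and 100 uM tamoxifen.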

[2] = Cellular Toxicity (caspase-3) HepG2 (AID 654); details: HepG2 caspase-3 activation, luminescence; series mostly up to 92.2 µM;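 further: cells exposed to compound for 16 hours before reading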
Summary of the method: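 HepG2 cells (1500/well) in complete medium were treated with compounds for 16 hr at 37 °C. Caspase-3/7 activity was then read as luminescence from peptide-aminoluciferin cleavage. AC50 came from Hill fits, normalized to DMSO and 100 uM tamoxifen.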

[3] = Cellular Toxicity (caspase-3) HUV-EC-C (AID 656); details: HUV-EC-C cells, caspase-3 activation (apoptosis); series mostly up to 92.2 µM
Summary of the method: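 Luminescent caspase-3/7 activation (aminoluciferin substrate cleavage) in HUV-EC-C cells after 16 hr compound exposure, 37°C. Signal normalized to DMSO basal and 100 uM tamoxifen as 100%; AC50 from concentration-response fitted with the Hill equation.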

[4] = Cellular Toxicity (caspase-3) SHSY5Y (AID 657); details: SH-SY5Y caspase-3 activation; series mostly up to 91.7 µM
Summary of the method: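 Luminescent caspase-3/7 readout (aminoluciferin release) in SH-SY5Y cells after 16 h compound exposure in complete medium. Activity scaled between DMSO basal and 10 uM staurosporine as 100%; concentration-response fitted to Hill equation for AC50.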

[5] = Cellular Toxicity (caspase-3) MRC-5 (AID 659); details: MRC-5 cells, luminescence, normalized: DMSO 0%, 10 µM staurosporine 100%; series mostly up to 91.7 µM
Summary of the method: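 Luminescence from caspase-cleaved aminoluciferin substrate (Caspase-Glo 3/7, 1 hr RT) reports caspase 3/7 activity in MRC-5 lung fibroblasts after 16 hr compound exposure. Normalized to DMSO basal and 10 uM staurosporine as 100%; AC50 from Hill fits.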

[6] = Cellular Toxicity (caspase-3) Mesangial (AID 660); details: mesangial cells, normalized: DMSO 0%, 100 µM tamoxifen 100%; series mostly up to 91.7 µM;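 further: cells exposed to compound for 16 h before the caspase read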
Summary of the method: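 Human renal glomerular mesangial cells (1000/well) were treated with compounds for 16 h at 37 °C in complete medium, then caspase 3/7 activity was read by Caspase-Glo luminescence. Data were normalized to DMSO and 100 uM tamoxifen; AC50 from Hill fits.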

[7] = Cellular Toxicity (caspase-3) SK-N-SH (AID 661); details: SK-N-SH caspase-3 activation, qHTS, DMSO as zero, staurosporine as full; series mostly up to 91.7 µM
Summary of the method: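 SK-N-SH human neuroblastoma cells (1500/well) were treated with compounds for 16 hr at 37 °C in complete medium; caspase 3/7 activity was read by Caspase-Glo luminescence. AC50 came from Hill fits of data normalized to DMSO and 10 uM staurosporine.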

[8] = Cellular Toxicity (caspase-3) H-4-II-E (AID 663); details: H-4-II-E rat hepatoma; Potency: caspase-3 activation; series mostly up to 92.2 µM;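 further: cells exposed to compound for 16 hr before readout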
Summary of the method: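 Luminescence from caspase-cleaved aminoluciferin substrate, read 20 min after reagent addition, reports caspase 3/7 activation in rat H-4-II-E cells after 16 hr compound exposure. Normalized to DMSO (basal) and 100 uM tamoxifen (100%); AC50 from Hill fits.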

[9] = Cellular Toxicity (caspase-3) N2a (AID 665); details: N2a cells, luminescence, normalized: DMSO 0%, 10 µM staurosporine 100%; series mostly up to 92.2 µM;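 further: compound exposure lasted 16 h at 37 °C before readout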
Summary of the method: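 Mouse N2a neuroblastoma cells (1500/well) were treated with compounds for 16 h at 37 °C, then caspase-3/7 activity was read by Caspase-Glo luminescence after 1 h at room temperature. Data were normalized to DMSO and 10 uM staurosporine; AC50 from Hill fits.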

[10] = Cellular Toxicity (caspase-3) NIH 3T3 (AID 666); details: NIH 3T3 caspase-3 activation, apoptosis/toxicity, 0% DMSO, 100% is 100 µM tamoxifen; series mostly up to 92.2 µM
Summary of the method: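 Mouse NIH 3T3 fibroblasts (1000 cells/well) were treated with compound for 16 hr at 37°C in complete medium; caspase-3/7 activity was read by Caspase-Glo luminescence. Normalized to DMSO and 100 uM tamoxifen; AC50 from Hill fits.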

[11] = Cellular Toxicity (caspase-3) Renal Proximal Tubule (AID 667); details: renal proximal tubule cells, primary cells freshly taken from rat; Potency: caspase-3 activation; series mostly up to 91.7 µM;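 further: cells exposed to compound for 16 hours at 37 °C before detection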
Summary of the method: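 Luminescent caspase 3/7 signal from peptide-aminoluciferin cleavage measures apoptosis in freshly isolated rat kidney proximal tubule cells after 16 h compound exposure. Concentration-response data are normalized to DMSO and 10 uM staurosporine, and AC50 values come from Hill equation fits.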

[12] = MultiTox-Fluor Cytotoxicity Assay - LYMP1-001 - Dead Cells (AID 946); details: LYMP1-001 lymphoblastoid cells, dead-cell protease fluorescence; series mostly up to 92.2 µM; further: potency means the concentration at half of the fitted maximal effect
Summary of the method: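 LYMP1-001 lymphoblastoid cells (2500/well) treated 16 h at 37 C. Dead-cell protease cleavage of bis-AAF-R110 read at Ex/Em 485/520. Normalized to DMSO and 15 uM tetraoctylammonium bromide; AC50 from Hill fits.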

[13] = Cell Viability - LYMP1-002 - Assay at 16 hr (AID 948); details: LYMP1-002 lymphoblastoid cell viability; series mostly up to 92.2 µM; further: potency means the concentration at half of the fitted maximal effect
Summary of the method: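 LYMP1-002 human lymphoblastoid cells, 2500/well; 5 hr 37 C; cpd 16 hr 37 C; CellTiter-Glo 30 min RT; luminescence (ATP). Concentration-response, Hill-fit AC50. Pos ctrl tetraoctylammonium bromide.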

[14] = MultiTox-Fluor Cytotoxicity Assay - LYMP1-002 - Live Cells (AID 955); details: LYMP1-002 lymphoblastoid live-cell protease fluorescence viability; series mostly up to 46.1 µM
Summary of the method: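 Human lymphoblastoid LYMP1-002 cells, 2500/well in complete medium, rested 5 hr at 37 C, then exposed to compounds for 16 hr at 37 C. Live-cell protease cleavage of GF-AFC read by fluorescence (Ex/Em 405/510) after 60 min at room temperature; AC50 from Hill fits.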

[15] = MultiTox-Fluor Cytotoxicity Assay - LYMP1-003 - Live Cells (AID 962); details: LYMP1-003 lymphoblastoid cells, MultiTox-Fluor live-cell protease fluorescence; series mostly up to 92.2 µM;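 further: cytotoxic hits lower the live-cell protease signal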
Summary of the method: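 LYMP1-003 human lymphoblastoid cells (2500/well) in complete medium were preincubated 5 hr at 37 C, then exposed to compounds for 16 hr at 37 C. Live-cell protease cleavage of GF-AFC read by fluorescence (Ex/Em 405/510); AC50 from Hill fits.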

[16] = Cell Viability - LYMP1-003 - Assay at 24 hr (AID 963); details: LYMP1-003 lymphoblastoid cell viability; series mostly up to 92.2 µM
Summary of the method: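 Human lymphoblastoid LYMP1-003 cells (2500/well) were rested 5 hr at 37 C, then exposed to compounds in complete medium for 24 hr at 37 C. Cellular ATP was quantified by CellTiter-Glo luminescence, and AC50 values came from Hill fits of concentration-response data.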

[17] = Cell Viability - LYMP1-002 - Assay at 24 hr (AID 993); details: LYMP1-002 lymphoblastoid cells viability; series mostly up to 92.2 µM; further: potency means the concentration at half of the fitted maximal effect
Summary of the method: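 Human lymphoblastoid LYMP1-002 cells, 2500/well in complete medium, were treated with compounds for 24 h at 37 C; intracellular ATP was read by CellTiter-Glo luminescence. AC50 values came from Hill-equation fits of qHTS concentration-response data.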

[18] = qHTS Assay for Identification of Small Molecule Inducers of Hypoxia Response (AID 2120; active means well fitted curve in the direction sought with a large enough effect in the signal ratio, with a control signal flat, not every such curve was filed as active; the % refers to the signal ratio); details: hypoxia response reporter cells, beta-lactamase ratio readout; series mostly up to 104 µM
Summary of the method: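 HRE-beta-lactamase reporter in CellSensor HRE-bla ME-180 cells, 2500 cells/well in Opti-MEM with 0.5% dialyzed FBS; compounds tested as titration series, 17 h at 37 degrees C. CCF4 substrate 2.5 h at room temperature; AC50 from 460/530 nm ratio.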

[19] = molecular target: Peroxisome proliferator-activated receptor alpha (Homo sapiens) (UniProt Q07869); experiment: qHTS assay for small molecule agonists of the peroxisome proliferator-activated receptor alpha (PPARalpha) signaling pathway (AID 651778); details: PathHunter PPARalpha complementation, chemiluminescence, 6 h; max response: hits give high values
Peroxisome proliferator-activated receptor alpha (Homo sapiens), sequence (Q07869 whole entry, looked up): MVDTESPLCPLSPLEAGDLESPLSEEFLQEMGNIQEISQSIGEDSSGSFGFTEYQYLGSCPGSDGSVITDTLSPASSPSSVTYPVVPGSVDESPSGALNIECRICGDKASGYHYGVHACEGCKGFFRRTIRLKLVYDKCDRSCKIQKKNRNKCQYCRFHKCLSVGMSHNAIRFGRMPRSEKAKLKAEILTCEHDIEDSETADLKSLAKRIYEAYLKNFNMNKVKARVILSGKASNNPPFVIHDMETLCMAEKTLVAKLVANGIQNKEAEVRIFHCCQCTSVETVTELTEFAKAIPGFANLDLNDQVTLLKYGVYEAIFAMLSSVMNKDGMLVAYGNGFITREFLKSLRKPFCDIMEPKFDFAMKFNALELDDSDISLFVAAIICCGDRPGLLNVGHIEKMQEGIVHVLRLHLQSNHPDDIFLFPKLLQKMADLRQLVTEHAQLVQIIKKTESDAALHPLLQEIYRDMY
Summary of the method: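 Cells plated at 2,000/well and held overnight at 37 C, 5% CO2, then compound added by pin tool for 6 hr; after PathHunter detection reagent and 60 min at room temperature, chemiluminescence from enzyme complementation was read.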

[20] = qHTS assay for small molecule agonists of the antioxidant response element (ARE) signaling pathway measured by Nrf2-dependant transcriptional activity - cell viability counter screen (AID 720653; active means well fitted curve in the direction sought with a large enough effect in the repeat runs; an effect the other way counts as inactive or inconclusive); details: ARE-bla HepG2 viability, CellTiter-Glo ATP luminescence, 16 h; max response: hits give low values
Summary of the method: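 ARE-bla HepG2 cells (2,000/well) rested 5 hrs at 37C/5% CO2, then exposed to compounds in DMSO for 16 hrs. Viability was read in the same wells as intracellular ATP by luminescence, 30 min at room temperature after reagent addition.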

Row | SMILES | Potency [1] [µM] | Potency [2] | Potency [3] | Potency [4] | outcome [5] | outcome [6] | outcome [7] | Potency [8] | outcome [9] | outcome [10] | Potency [11] | Potency [12] | Potency [13] | outcome [14] | Potency [15] | Potency [16] | Potency [17] | Potency [18] | max response [19] | max response [20]
1 | O=C(OCC1CO1)C1CCCCC1C(=O)OCC1CO1 (stereo not given) | > 92 | inactive | inactive | inactive | inactive | inactive | inactive | inactive | inactive | inactive | inactive | inactive | inactive | inactive | inactive | inactive | inactive | inactive | 11.4% | 4.68%
2 | O=C(O)c1ccc([N+](=O)[O-])cc1 | > 92 | inactive | inactive | inactive | inactive | inactive | inactive | inactive | inactive | inactive | inactive | inactive | inactive | inactive | inactive | inactive | inactive | inactive | -2.26% and 0.632% | -7.35% and -20.8%
3 | Clc1nc2ccccc2nc1Cl | > 92 | inactive | inactive | inactive | inactive | inactive | inactive | inactive | inactive | inactive | inactive | inactive | inactive | inactive | inactive | inactive | inactive | inactive | 0.306% | 0.874%
4 | O=[N+]([O-])c1cc(N(CCO)CCO)ccc1NCCO | 67.7 | inactive | inactive | inactive | inactive | inactive | inactive | inactive | inactive | inactive | inactive | inactive | – | inactive | inactive | inactive | – | inactive | -11.2% and -4.73% | -24.7%
5 | O=[N+]([O-])c1cc(Cl)c(Cl)c(Cl)c1Cl | > 92 | inactive | inactive | inactive | inactive | inactive | inactive | inactive | inactive | – | inactive | 25.1 µM (active) | inactive | inactive | inactive | inactive | inactive | inactive | -1.46% | -4.59%
6 | C/C=C1/C(=O)C[C@H]2[C@@H]3CCC4=CC(=O)CC[C@]4(C)[C@H]3CC[C@]12C | > 92 | inactive | inactive | inactive | inactive | inactive | inactive | inactive | inactive | inactive | inactive | 39.8 µM (active) | 50.1 µM (active) | – | inactive | – | 50.1 µM (active) | inactive | -2.73% | -1.31%
